The source made the active and inactive calls. Rule for the calls: active = hit-call score of the fitted dose curve at least 0.9, where 1 is the maximum; inactive = score below 0.9.

The test can be described thus: APR_HepG2_CellCycleArrest_72hr: Apredica 72-hour HepG2 Assay for Cell Cycle Arrest (AID 2282914). The settings on record: high-content imaging, actives raise or lower the signal. As for the experimental part: APR_HepG2_72hr is a cell-based, multiplexed-readout assay that uses HepG2, a human liver cell line, with measurements taken at 72 hours after chemical dosing in a 384-well plate.APR_HepG2_CellCycleArrest_72hr is one of 10 assay component(s) measured or calculated from the APR_HepG2_72hr assay. It is designed to make measurements of cell phenotype, a form of morphology reporter, as detected with fluorescence intensity signals by HCS Fluorescent Imaging technology.Data from the assay component APR_HepG2_CellCycleArrest_72hr was analyzed into 1 assay endpoint. This assay endpoint, APR_HepG2_CellCycleArrest_72hr, was analyzed with bidirectional fitting relative to DMSO as the negative control and baseline of activity. Using a type of morphology reporter, measures of all nuclear dna for gain or loss-of-signal activity can be used to understand the signaling at the pathway-level as they relate to the gene . Furthermore, this assay endpoint can be referred to as a primary readout, because this assay has produced multiple assay endpoints where this one serves a signaling function. To generalize the intended target to other relatable targets, this assay endpoint is annotated to the cell cycle intended target family, where the subfamily is arrest.
Cells were treated with dimethyl sulfoxide (DMSO) as a solvent control at a final concentration of 0.5% v/v or with compounds in DMSO with a resulting final DMSO concentration of 0.5% v/v. Compound treatment was done at concentrations of 0.39, 0.78, 1.56, 3.12, 6.24, 12.5, 25, 50, 100, and 200 uM in duplicate on each plate. Cells were treated with compounds for 1, 24, or 72 hr. Carbonyl […] m-chloro-phenylhydrazone (CCCP) and taxol were used as positive controls for mitochondrial function and cytoskeletal stability, respectively; DMSO served as the negative control for this experiment. Cells were fixed by the direct addition of 50 uL formaldehyde in Hank's Balanced Salt Solution (HBSS) to a final concentration of 3.7%. After incubation in the fixation medium for 30 min at room temperature (293-298 K), cells were rinsed twice with HBSS and treated with cell permeabilization buffer (16 uL of 0.5% Triton X-100) for 10 min at room temperature (293-298 K) before labeling. For mitochondrial membrane potential and mitochondrial measurements, pre-fixed cells were incubated with 50 uL of MitoTracker Red CMXRos (Invitrogen) at a concentration of 250 nM for 30 min before fixation. In the remaining cases, post-fixed cells were labeled by incubation with a multiplexed mixture of primary antibodies in HBSS for 60 min at room temperature (293-298 K) to detect immunoreactivity of c-Jun (1:500), phospho-histone H3 (1:100), phospho-histone H2A.x (1:200), p53 (1:400), alpha-tubulin (1:200) and Hoechst 33342 (2 ug/mL). Cells were labeled for multiplexed imaging on two separate plates: a) Hoechst 33342, MitoTracker Red, phospho-histone H3, and alpha-tubulin, and b) Hoechst 33342, phospho-histone H2A.x, and c-Jun. A final rinse with HBSS (50 uL) was performed before analysis. The primary and secondary antibodies for the proteins were phospho-histone H3 (rabbit anti-phospho-histone H3 and FITC-donkey anti-rabbit IgG), phospho-histone H2A.x (mouse anti-phospho-histone H2A.x and FITC-donkey anti-mouse IgG), c-Jun (rabbit anti-phospho-c-Jun and Cy3-donkey anti-rabbit IgG), p53 (sheep anti-p53 and Cy5-donkey anti-sheep IgG), alpha-tubulin (mouse anti-alpha-tubulin and Cy5-donkey anti-mouse IgG). These antibodies are available as the CellCiphr HepG2 assay kit (Millipore).Digital images of each well were captured using a Cellomics ArrayScan VTI (Thermo Scientific Cellomics) (0.8 NA objective, 0.63x optical coupler, and XF-93 filter set) at 20x magnification. The images were acquired using the autofocus feature of the ArrayScan instrument, which entails the following steps. First, the camera focuses on channel 1 (Hoechst 33342), where nuclei are identified. Second, a Z offset of 1 um is used for capturing mitochondria (MitoTracker Red). […]
Consider `COc1ccc(-c2ccccc2)cc1NNC(=O)OC(C)C`, for which the molecule was classed as inactive.

In the case of `COCc1cnc(C2=NC(C)(C(C)C)C(=O)N2)c(C(=O)O)c1` (stereo not given), the outcome was inactive. The same measure, in the same setting: with `CCOP(=O)(OCC)Oc1nc(Cl)c(Cl)cc1Cl` the entry was “inactive”; with `CCCCC(C#N)(Cn1cncn1)c1ccc(Cl)cc1` (stereo not given), “inactive”. In the case of `C=C(C)CN(CC)c1c([N+](=O)[O-])cc(C(F)(F)F)cc1[N+](=O)[O-]`, the call was inactive. One may read the AC50 as the midpoint of the concentration-response curve, whichever way the signal moves. Consider `CCN(CC)C(=O)C(C)Oc1cccc2ccccc12` (stereo not given), for which the AC50 was 106 µM (active). Regarding `N#CN=C1SCCN1Cc1ccc(Cl)nc1`, the outcome was inactive. On to `CCCN(CC)CC1COC2(CCC(C(C)(C)C)CC2)O1` (stereo not given), for which the call was inactive. On to `CN/C(=N\[N+](=O)[O-])NCc1cnc(Cl)s1`, for which the result was inactive.

As for `O=C(O)c1c(Cl)ccc2cc(Cl)cnc12`, the call was inactive.

Consider `CCNC(=O)NC(=O)C(C#N)=NOC`, for which the molecule was called inactive. The same measure, in the same setting: with `COP(=S)(OC)Oc1ccc([N+](=O)[O-])c(C)c1` the entry was “inactive”; with `O=P(O)(O)CCCl`, “inactive”; with `CC1(C)CON(Cc2ccccc2Cl)C1=O`, “inactive”.

Turning to `CC1(C)C(C(=O)OC(C#N)c2cccc(Oc3ccccc3)c2)C1(C)C` (stereo not given), the molecule was called inactive. Still for that read-out and setting: with `CC1(C)C(C=C(Cl)Cl)C1C(=O)OC(C#N)c1cccc(Oc2ccccc2)c1` (stereo not given) the entry was “inactive”; with `O=c1n(Cl)c(=O)n(Cl)c(=O)n1Cl`, “inactive”. As to `CNC(=O)N(C)c1nnc(C(C)(C)C)s1`, the molecule was called inactive. As to `COC(=O)c1c(C(F)F)nc(C(F)(F)F)c(C2=NCCS2)c1CC(C)C`, the molecule was called inactive. Same read-out and setting: for `CCOC(=O)C(C)OC(=O)c1cc(Oc2ccc(C(F)(F)F)cc2Cl)ccc1[N+](=O)[O-]` (stereo not given) the value was “inactive”; for `Nc1cnn(-c2ccccc2)c(=O)c1Cl`, “inactive”; for `CCCC(=NOCC)C1=C(O)CC(CC(C)SCC)CC1=O` (stereo not given), “inactive”.

For `Cc1cnc(C2=NC(C)(C(C)C)C(=O)N2)c(C(=O)O)c1` (stereo not given), the outcome was inactive. For `O=C(Nc1ccccc1-c1ccc(Cl)cc1)c1cccnc1Cl`, the outcome was inactive. In the case of `CC(C)=CC1C(C(=O)OCc2coc(Cc3ccccc3)c2)C1(C)C` (stereo not given), the AC50 is 31.7 µM (active). `COCC(C)N(C(=O)CCl)c1c(C)csc1C` (stereo not given): the result was inactive.

As for `Cc1ccc(N=CN(C)C=Nc2ccc(C)cc2C)c(C)c1`, the result was inactive. Take `COP(=S)(OC)SCn1nnc2ccccc2c1=O`: the AC50 is 100 µM (active). With `COC(=O)N(C(=O)N1CO[C@@]2(C(=O)OC)Cc3cc(Cl)ccc3C2=N1)c1ccc(OC(F)(F)F)cc1`, the molecule was called inactive. As to `CSC(=O)c1c(C(F)F)nc(C(F)(F)F)c(C(=O)SC)c1CC(C)C`, the call was inactive. On the same count and under the same terms, with `CCOP(=S)(OCC)Oc1nc(Cl)n(C(C)C)n1` the entry was “inactive”. On the same count and under the same terms, for `CCCCC(O)(Cn1cncn1)c1ccc(Cl)cc1Cl` (stereo not given) the value was “inactive”. Consider `CCOc1nc(C(Cl)(Cl)Cl)ns1`, for which the molecule was classed as inactive. Turning to `CN=C=S`, the AC50 was 54.7 µM (active). For `CC(C)N1C(=O)c2ccccc2NS1(=O)=O`, the molecule was classed as inactive. In the case of `CC(C)(C)C(=O)C(Oc1ccc(Cl)cc1)n1cncn1` (stereo not given), the AC50 is 82.2 µM (active). Take `Cc1c(COC(=O)[C@@H]2[C@H](/C=C(\Cl)C(F)(F)F)C2(C)C)cccc1-c1ccccc1`: the molecule was called inactive.

For the molecule `COP(=O)(OC)O/C(C)=C/C(=O)N(C)C`, the outcome was inactive.

On to `Clc1nc(Cl)nc(Nc2ccccc2Cl)n1`, for which the molecule was classed as inactive. Same read-out and setting: with `CC(C)Nc1nc(Cl)nc(NC(C)C)n1` the entry was “inactive”.

For the origin of these results see PubChem BioAssay (EPA / NIEHS).
